Assay results: PubChem BioAssay (NCI)
“And” between values parts separate entries of the source, which are not always exact repeats. Equal values may be shown once. Compounds without any hit were thinned out: in the full panel of roughly 79,000, 15% have a hit. Where a structure was tested more than once in an assay, its records may differ in their call. The source made the active and inactive calls. No stated cut-off is given here; in the data, active means growth inhibition above about 70%; inactive means the rest.

Tests used:
[1] = NCI Yeast Anticancer Drug Screen. Data for the rad52 strain (AID 147);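 further: 0% = growth of vehicle-treated control cultures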; conditions: S. cerevisiae rad52 mutant growth inhibition, stronger effect = higher value
Method in brief: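 Compounds are applied to a genetically defined yeast strain lacking normal DNA damage repair, and inhibition of growth is expressed relative to cultures given vehicle only.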

[2] = NCI Yeast Anticancer Drug Screen. Data for the wt1 strain (AID 149);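 further: 0% = growth of vehicle-treated wt1 cultures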; conditions: S. cerevisiae wt1 strain (SPY 50644) growth inhibition, stronger effect = higher value
Method in brief: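 wt1 yeast, compound-treated; % growth inhibition vs vehicle control.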

[3] = NCI Yeast Anticancer Drug Screen. Data for the rad50EPP+ strain (AID 151);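 further: 0% = growth of vehicle-treated control cultures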; conditions: S. cerevisiae rad50 mutant strain, stronger effect = higher value
Method in brief: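 Compounds were applied to the rad50EPP+ yeast strain, which bears a defined DNA repair alteration, and growth inhibition was determined relative to vehicle-treated cultures.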

[4] = NCI Yeast Anticancer Drug Screen. Data for the mgt1 strain (AID 153); conditions: S. cerevisiae mgt1 mutant growth inhibition, stronger effect = higher value
Method in brief: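 Strain: mgt1 yeast, one of a set carrying defined DNA damage repair or cell cycle control alterations. Compound-treated growth compared with vehicle.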

[5] = NCI Yeast Anticancer Drug Screen. Data for the rad50 strain (AID 155);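 further: 0% = growth of vehicle-only cultures of the same strain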; conditions: S. cerevisiae rad50 strain growth inhibition, stronger effect = higher value
Method in brief: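 Genetically altered yeast (DNA repair pathway); compound treatment; growth inhibition vs vehicle ctrl.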

[6] = NCI Yeast Anticancer Drug Screen. Data for the mec2-1 strain (AID 157); conditions: S. cerevisiae mec2-1 strain, stronger effect = higher value
Method in brief: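 Strain: mec2-1 (DNA repair/cell cycle alteration). Compound exposure, then growth measured; inhibition expressed relative to vehicle.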

[7] = NCI Yeast Anticancer Drug Screen. Data for the sgs1 mgt1 strain (AID 161);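 further: 0% = growth of cultures given vehicle only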; conditions: S. cerevisiae sgs1 mgt1 strain, stronger effect = higher value
Method in brief: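 Inhibition of yeast growth, normalised to vehicle-treated controls, is reported for a strain bearing genetic alterations in DNA damage repair.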

[8] = NCI Yeast Anticancer Drug Screen. Data for the CLN2oe strain (AID 163);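 further: 0% = growth of vehicle-only control cultures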; conditions: S. cerevisiae CLN2oe strain, stronger effect = higher value
Method in brief: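 Growth of a genetically modified yeast strain is measured after compound exposure and compared with cultures given vehicle alone.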

[9] = NCI Yeast Anticancer Drug Screen. Data for the cln2 rad14 strain (AID 165);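 further: 0% = growth equal to vehicle treated cultures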; conditions: S. cerevisiae cln2 rad14 strain, stronger effect = higher value
Method in brief: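 Compounds are applied to the cln2 rad14 yeast strain, and growth is then compared with that of vehicle-treated cultures to give inhibition.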

[10] = NCI Yeast Anticancer Drug Screen. Data for the bub3 strain (AID 167); conditions: S. cerevisiae bub3 mutant strain, stronger effect = higher value
Method in brief: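 Yeast carrying a defined mutation is treated with each compound, and growth is compared with that of vehicle-exposed cells to give inhibition.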

[11] = NCI Yeast Anticancer Drug Screen. Data for the mlh1 strain (AID 171);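 further: 0% = growth of vehicle-treated control cultures of the same strain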; conditions: S. cerevisiae mlh1 strain growth inhibition, stronger effect = higher value
Method in brief: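 Growth of the mutant yeast strain after compound exposure, expressed as inhibition relative to vehicle-only controls.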

[12] = NCI Yeast Anticancer Drug Screen. Data for the sgs1 strain (AID 173);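 further: 0% = growth of vehicle-only control cultures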; conditions: S. cerevisiae sgs1 mutant, stronger effect = higher value
Method in brief: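 Growth of a yeast strain bearing a defined genetic alteration is measured after compound treatment. Inhibition is expressed relative to vehicle-only controls.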

[13] = NCI Yeast Anticancer Drug Screen. Data for the mlh1 rad18 strain (AID 175); conditions: S. cerevisiae mlh1 rad18 strain growth inhibition, stronger effect = higher value
Method in brief: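 Read-out is yeast growth inhibition, calculated against vehicle-only controls. The compound was applied to a strain engineered with DNA damage repair alterations.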

[14] = NCI Yeast Anticancer Drug Screen. Data for the rad18 strain (AID 177); conditions: S. cerevisiae rad18 mutant growth inhibition, stronger effect = higher value
Method in brief: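 Growth of the mutant yeast strain after compound exposure, normalised to vehicle-only cultures.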

[15] = NCI Yeast Anticancer Drug Screen. Data for the wt2 strain (AID 169);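 further: 0% = growth of vehicle-treated yeast cultures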; conditions: S. cerevisiae wt2 strain growth inhibition, stronger effect = higher value
Method in brief: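 This strain belongs to a panel of yeast strains with defined genetic alterations in DNA damage repair or cell cycle control. Compounds are applied, and growth inhibition is measured against vehicle-treated cultures.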

[16] = at 5.0 µM (retest, dose inferred, filed as 0.5)
[17] = at 50.0 µM (retest, dose inferred, filed as 5.0)

Measured: growth inhibition

O=C(O)c1ccc(N2C(=O)C=CC2=O)cc1
inactive: [1]; at 1.2 µM 1% | [1]; at 3.7 µM 7% | [1]; at 11.0 µM 8% | [1]; at 33.0 µM 27% | [2]; at 1.2 µM -3% | [2]; at 3.7 µM -2% | [2]; at 11.0 µM 1% | [2]; at 33.0 µM 10% | [2]; at 100.0 µM 53% | [3]; at 1.2 µM 2% | [3]; at 3.7 µM 5% | [3]; at 11.0 µM 8% | [3]; at 33.0 µM 22% | [3]; at 100.0 µM 40% | [4]; at 1.2 µM 1% | [4]; at 3.7 µM 1% | [4]; at 11.0 µM 3% | [4]; at 33.0 µM 18% | [4]; at 100.0 µM 62% | [5]; at 1.2 µM 3% | [5]; at 3.7 µM 11% | [5]; [16] -8% and 7% | [5]; at 11.0 µM 14% | [5]; at 33.0 µM 33% | [5]; [17] 44% and 25% | [6]; at 1.2 µM -7% | [6]; at 3.7 µM -4% | [6]; [16] 5% and 7% | [6]; at 11.0 µM 0% | [6]; at 33.0 µM 21% | [6]; [17] 15% and 24% | [6]; at 50.0 µM 17.6% and 32.5% | [6]; at 100.0 µM 56% | [7]; [16] 9% and 8% | [7]; [17] 56% and 22% | [7]; at 50.0 µM 11.9% and 59.4% | [8]; at 1.2 µM 1% | [8]; at 3.7 µM 4% | [8]; at 11.0 µM 6% | [8]; at 33.0 µM 18% | [8]; at 100.0 µM 39% | [9]; [16] -35% and 5% | [9]; [17] -2% and 6% | [9]; at 50.0 µM 43.3% and 26.8% | [10]; at 1.2 µM -7% | [10]; at 3.7 µM -23% | [10]; [16] -13% and -1% | [10]; at 11.0 µM -3% | [10]; at 33.0 µM 4% | [10]; [17] 10% and -10% | [10]; at 50.0 µM -2.9% and -0.2% | [10]; at 100.0 µM 39% | [11]; at 1.2 µM -2% | [11]; at 3.7 µM 5% | [11]; at 11.0 µM 10% | [11]; at 33.0 µM 25% | [11]; at 100.0 µM 61% | [12]; at 1.2 µM 0% | [12]; at 3.7 µM 4% | [12]; at 11.0 µM 14% | [12]; at 33.0 µM 31% | [12]; at 100.0 µM 67% | [13]; [16] -6% and 4% | [13]; [17] 41% and 20% | [13]; at 50.0 µM 20.1% and 27.3% | [14]; at 1.2 µM 1% | [14]; at 3.7 µM 3% | [14]; at 11.0 µM 4% | [14]; at 33.0 µM 22%
active: [1]; at 100.0 µM 74% | [5]; at 100.0 µM 80% | [14]; at 100.0 µM 72%
30% (inactive) and 72.7% (active): [5]; at 50.0 µM

O=C(CC(=O)n1nc(-c2ccccc2)c(N=Nc2ccc(Cl)cc2)c1-c1ccccc1)Nc1cccc(Cl)c1
inactive: [1]; at 1.2 µM -4% | [1]; at 3.7 µM -1% | [1]; at 11.0 µM 1% | [1]; at 33.0 µM 0% | [1]; at 100.0 µM 0% | [2]; at 1.2 µM -2% | [2]; at 3.7 µM -3% | [2]; at 11.0 µM -5% | [2]; at 33.0 µM -4% | [2]; at 100.0 µM -5% | [3]; at 1.2 µM 1% | [3]; at 3.7 µM 8% | [3]; at 11.0 µM 14% | [3]; at 33.0 µM 26% | [3]; at 100.0 µM 29% | [4]; at 1.2 µM -5% | [4]; at 3.7 µM -5% | [4]; at 11.0 µM -7% | [4]; at 33.0 µM -4% | [4]; at 100.0 µM -6% | [5]; at 1.2 µM -2% | [5]; at 3.7 µM 1% | [5]; [16] 7% | [5]; at 11.0 µM 0% | [5]; at 33.0 µM 2% | [5]; [17] -3% | [5]; at 50.0 µM 48.1% | [5]; at 100.0 µM 2% | [6]; at 1.2 µM -4% | [6]; at 3.7 µM -4% | [6]; [16] -4% | [6]; at 11.0 µM -2% | [6]; at 33.0 µM -3% | [6]; [17] -19% | [6]; at 50.0 µM 46% | [6]; at 100.0 µM -4% | [7]; [16] 0% | [7]; [17] 2% | [8]; at 1.2 µM -8% | [8]; at 3.7 µM -10% | [8]; at 11.0 µM -10% | [8]; at 33.0 µM -11% | [8]; at 100.0 µM -15% | [9]; [16] 2% | [9]; [17] 15% | [9]; at 50.0 µM 31.6% | [10]; at 1.2 µM 27% | [10]; at 3.7 µM 28% | [10]; [16] 8% | [10]; at 11.0 µM 34% | [10]; at 33.0 µM 45% | [10]; at 100.0 µM 51% | [15]; at 1.2 µM -3% | [15]; at 3.7 µM -3% | [15]; at 11.0 µM -3% | [15]; at 33.0 µM -5% | [15]; at 100.0 µM -5% | [11]; at 1.2 µM -5% | [11]; at 3.7 µM -2% | [11]; at 11.0 µM -2% | [11]; at 33.0 µM -4% | [11]; at 100.0 µM -6% | [13]; [16] -5% | [13]; [17] 17% | [13]; at 50.0 µM 57.1%
active: [7]; at 50.0 µM 73.7% | [10]; [17] 78% | [10]; at 50.0 µM 88.7%
